# Data taken from publication PMC11062922 (Nature Chemical Biology, 2023).
# Read-outs that look alike come from different tables or passages of the source.
# Experiments:
# [1] = test system: SYK; conditions: read-out: apparent Kd, n = 1
# [2] = test system: TNK2; conditions: read-out: apparent Kd, n = 1
# [3] = compound concentrations:100 nM and 1000 nM (sheet 'Lestaurtinib' of Supplementary Table 1),run:Lestaurtinib_02748_R1,Plate:MR024
# [4] = compound concentrations:100 nM and 1000 nM (sheet 'Lestaurtinib' of Supplementary Table 1),run:Lestaurtinib_02752_R1,Plate:MR025
# [5] = compound concentrations:100 nM and 1000 nM (sheet 'Lestaurtinib' of Supplementary Table 1),run:Lestaurtinib_02752_R2,Plate:MR025
# [6] = compound concentrations:100 nM and 1000 nM (sheet 'Lestaurtinib' of Supplementary Table 1),run:Lestaurtinib_02765_R2,Plate:MR026
# [7] = compound concentrations:100 nM and 1000 nM (sheet 'Lestaurtinib' of Supplementary Table 1),run:Lestaurtinib_02765_R3,Plate:MR026
# [8] = compound concentrations:100 nM and 1000 nM (sheet 'Lestaurtinib' of Supplementary Table 1),run:Lestaurtinib_02766_R1,Plate:MR027
# [9] = compound concentrations:100 nM and 1000 nM (sheet 'Lestaurtinib' of Supplementary Table 1),run:Lestaurtinib_02766_R3,Plate:MR027
# [10] = compound concentrations:100 nM and 1000 nM (sheet 'Lestaurtinib' of Supplementary Table 1),run:Lestaurtinib_02768_R1,Plate:MR028
# [11] = compound concentrations:100 nM and 1000 nM (sheet 'Lestaurtinib' of Supplementary Table 1),run:Lestaurtinib_02768_R2,Plate:MR028
# [12] = compound concentrations:100 nM and 1000 nM (sheet 'Lestaurtinib' of Supplementary Table 1),run:Lestaurtinib_02795_R1,Plate:MR022
# [13] = compound concentrations:100 nM and 1000 nM (sheet 'Lestaurtinib' of Supplementary Table 1),run:Lestaurtinib_02795_R3,Plate:MR022
# [14] = compound concentrations:100 nM and 1000 nM (sheet 'Lestaurtinib' of Supplementary Table 1),run:Lestaurtinib_02802_R1,Plate:MR029
# [15] = compound concentrations:100 nM and 1000 nM (sheet 'Lestaurtinib' of Supplementary Table 1),run:Lestaurtinib_02802_R3,Plate:MR029
# [16] = compound concentrations:100 nM and 1000 nM (sheet 'Lestaurtinib' of Supplementary Table 1),run:Lestaurtinib_02896_R1,Plate:MR030
# [17] = compound concentrations:100 nM and 1000 nM (sheet 'Lestaurtinib' of Supplementary Table 1),run:Lestaurtinib_02896_R3,Plate:MR030
# [18] = compound concentrations:100 nM and 1000 nM (sheet 'Lestaurtinib' of Supplementary Table 1),run:Lestaurtinib_03172_R3,Plate:MR031
# [19] = compound concentrations:100 nM and 1000 nM (sheet 'Lestaurtinib' of Supplementary Table 1),run:Lestaurtinib_03252_R1,Plate:MR032
# [20] = compound concentrations:100 nM and 1000 nM (sheet 'Lestaurtinib' of Supplementary Table 1),run:Lestaurtinib_03260_R3,Plate:MR033
substance,measurement,setting,value
Lestaurtinib,potency estimated from few doses,[1]; [3],393 nM
same,potency estimated from few doses,"[1]; compound concentrations:100 nM and 1000 nM (sheet 'Lestaurtinib' of Supplementary Table 1),run:Lestaurtinib_02748_R2,Plate:MR024",196 nM
same,potency estimated from few doses,[1]; [4],510 nM
same,potency estimated from few doses,[1]; [5],136 nM
same,potency estimated from few doses,[1]; [6],169 nM
same,potency estimated from few doses,[1]; [7],182 nM
same,potency estimated from few doses,[1]; [8],211 nM
same,potency estimated from few doses,[1]; [9],441 nM
same,potency estimated from few doses,[1]; [10],484 nM
same,potency estimated from few doses,[1]; [11],424 nM
same,potency estimated from few doses,[1]; [12],460 nM
same,potency estimated from few doses,"[1]; compound concentrations:100 nM and 1000 nM (sheet 'Lestaurtinib' of Supplementary Table 1),run:Lestaurtinib_02795_R2,Plate:MR022",141 nM
same,potency estimated from few doses,[1]; [13],259 nM
same,potency estimated from few doses,[1]; [14],239 nM
same,potency estimated from few doses,[1]; [15],451 nM
same,potency estimated from few doses,[1]; [16],253 nM
same,potency estimated from few doses,[1]; [17],217 nM
same,potency estimated from few doses,"[1]; compound concentrations:100 nM and 1000 nM (sheet 'Lestaurtinib' of Supplementary Table 1),run:Lestaurtinib_03172_R2,Plate:MR031",595 nM
same,potency estimated from few doses,[1]; [18],400 nM
same,potency estimated from few doses,[1]; [19],149 nM
same,potency estimated from few doses,"[1]; compound concentrations:100 nM and 1000 nM (sheet 'Lestaurtinib' of Supplementary Table 1),run:Lestaurtinib_03252_R2,Plate:MR032",222 nM
same,potency estimated from few doses,"[1]; compound concentrations:100 nM and 1000 nM (sheet 'Lestaurtinib' of Supplementary Table 1),run:Lestaurtinib_03260_R2,Plate:MR033",224 nM
same,potency estimated from few doses,[1]; [20],130 nM
same,potency estimated from few doses,"[2]; compound concentrations:100 nM and 1000 nM (sheet 'Lestaurtinib' of Supplementary Table 1),run:Lestaurtinib_02339_R3,Plate:MR001",44 nM
same,potency estimated from few doses,"[2]; compound concentrations:100 nM and 1000 nM (sheet 'Lestaurtinib' of Supplementary Table 1),run:Lestaurtinib_02364_R1,Plate:MR002",69.8 nM
same,potency estimated from few doses,"[2]; compound concentrations:100 nM and 1000 nM (sheet 'Lestaurtinib' of Supplementary Table 1),run:Lestaurtinib_02364_R2,Plate:MR002",56.4 nM
same,potency estimated from few doses,"[2]; compound concentrations:100 nM and 1000 nM (sheet 'Lestaurtinib' of Supplementary Table 1),run:Lestaurtinib_02364_R3,Plate:MR002",61.3 nM
same,potency estimated from few doses,"[2]; compound concentrations:100 nM and 1000 nM (sheet 'Lestaurtinib' of Supplementary Table 1),run:Lestaurtinib_02367_R1,Plate:MR003",66.6 nM
same,potency estimated from few doses,"[2]; compound concentrations:100 nM and 1000 nM (sheet 'Lestaurtinib' of Supplementary Table 1),run:Lestaurtinib_02367_R2,Plate:MR003",52.8 nM
same,potency estimated from few doses,"[2]; compound concentrations:100 nM and 1000 nM (sheet 'Lestaurtinib' of Supplementary Table 1),run:Lestaurtinib_02381_R1,Plate:MR004",50 nM
same,potency estimated from few doses,"[2]; compound concentrations:100 nM and 1000 nM (sheet 'Lestaurtinib' of Supplementary Table 1),run:Lestaurtinib_02381_R2,Plate:MR004",65.5 nM
same,potency estimated from few doses,"[2]; compound concentrations:100 nM and 1000 nM (sheet 'Lestaurtinib' of Supplementary Table 1),run:Lestaurtinib_02407_R3,Plate:MR005",54.4 nM
same,potency estimated from few doses,"[2]; compound concentrations:100 nM and 1000 nM (sheet 'Lestaurtinib' of Supplementary Table 1),run:Lestaurtinib_02422_R1,Plate:MR006",44.1 nM
same,potency estimated from few doses,"[2]; compound concentrations:100 nM and 1000 nM (sheet 'Lestaurtinib' of Supplementary Table 1),run:Lestaurtinib_02422_R3,Plate:MR006",48 nM
same,potency estimated from few doses,"[2]; compound concentrations:100 nM and 1000 nM (sheet 'Lestaurtinib' of Supplementary Table 1),run:Lestaurtinib_02437_R3,Plate:MR007",14.1 nM
same,potency estimated from few doses,"[2]; compound concentrations:100 nM and 1000 nM (sheet 'Lestaurtinib' of Supplementary Table 1),run:Lestaurtinib_02438_R2,Plate:MR008",43.2 nM
same,potency estimated from few doses,"[2]; compound concentrations:100 nM and 1000 nM (sheet 'Lestaurtinib' of Supplementary Table 1),run:Lestaurtinib_02443_R2,Plate:MR009",44.4 nM
same,potency estimated from few doses,"[2]; compound concentrations:100 nM and 1000 nM (sheet 'Lestaurtinib' of Supplementary Table 1),run:Lestaurtinib_02443_R3,Plate:MR009",62 nM
same,potency estimated from few doses,"[2]; compound concentrations:100 nM and 1000 nM (sheet 'Lestaurtinib' of Supplementary Table 1),run:Lestaurtinib_02473_R1,Plate:MR010",52.5 nM
same,potency estimated from few doses,"[2]; compound concentrations:100 nM and 1000 nM (sheet 'Lestaurtinib' of Supplementary Table 1),run:Lestaurtinib_02473_R3,Plate:MR010",23.2 nM
same,potency estimated from few doses,"[2]; compound concentrations:100 nM and 1000 nM (sheet 'Lestaurtinib' of Supplementary Table 1),run:Lestaurtinib_02482_R1,Plate:MR011",54.7 nM
same,potency estimated from few doses,"[2]; compound concentrations:100 nM and 1000 nM (sheet 'Lestaurtinib' of Supplementary Table 1),run:Lestaurtinib_02482_R2,Plate:MR011",59.1 nM
same,potency estimated from few doses,"[2]; compound concentrations:100 nM and 1000 nM (sheet 'Lestaurtinib' of Supplementary Table 1),run:Lestaurtinib_02482_R3,Plate:MR011",60.1 nM
same,potency estimated from few doses,"[2]; compound concentrations:100 nM and 1000 nM (sheet 'Lestaurtinib' of Supplementary Table 1),run:Lestaurtinib_02487_R1,Plate:MR012",51.2 nM
same,potency estimated from few doses,"[2]; compound concentrations:100 nM and 1000 nM (sheet 'Lestaurtinib' of Supplementary Table 1),run:Lestaurtinib_02487_R3,Plate:MR012",44.6 nM
same,potency estimated from few doses,"[2]; compound concentrations:100 nM and 1000 nM (sheet 'Lestaurtinib' of Supplementary Table 1),run:Lestaurtinib_02496_R2,Plate:MR013",48.4 nM
same,potency estimated from few doses,"[2]; compound concentrations:100 nM and 1000 nM (sheet 'Lestaurtinib' of Supplementary Table 1),run:Lestaurtinib_02496_R3,Plate:MR013",38.5 nM
same,potency estimated from few doses,"[2]; compound concentrations:100 nM and 1000 nM (sheet 'Lestaurtinib' of Supplementary Table 1),run:Lestaurtinib_02566_R1,Plate:MR014",51.6 nM
same,potency estimated from few doses,"[2]; compound concentrations:100 nM and 1000 nM (sheet 'Lestaurtinib' of Supplementary Table 1),run:Lestaurtinib_02566_R2,Plate:MR014",58.8 nM
same,potency estimated from few doses,"[2]; compound concentrations:100 nM and 1000 nM (sheet 'Lestaurtinib' of Supplementary Table 1),run:Lestaurtinib_02572_R1,Plate:MR015",37.5 nM
same,potency estimated from few doses,"[2]; compound concentrations:100 nM and 1000 nM (sheet 'Lestaurtinib' of Supplementary Table 1),run:Lestaurtinib_02572_R2,Plate:MR015",46.2 nM
same,potency estimated from few doses,"[2]; compound concentrations:100 nM and 1000 nM (sheet 'Lestaurtinib' of Supplementary Table 1),run:Lestaurtinib_02572_R3,Plate:MR015",49.3 nM
same,potency estimated from few doses,"[2]; compound concentrations:100 nM and 1000 nM (sheet 'Lestaurtinib' of Supplementary Table 1),run:Lestaurtinib_02577_R1,Plate:MR016",55.6 nM
same,potency estimated from few doses,"[2]; compound concentrations:100 nM and 1000 nM (sheet 'Lestaurtinib' of Supplementary Table 1),run:Lestaurtinib_02577_R2,Plate:MR016",56.4 nM
same,potency estimated from few doses,"[2]; compound concentrations:100 nM and 1000 nM (sheet 'Lestaurtinib' of Supplementary Table 1),run:Lestaurtinib_02577_R3,Plate:MR016",62.6 nM
same,potency estimated from few doses,"[2]; compound concentrations:100 nM and 1000 nM (sheet 'Lestaurtinib' of Supplementary Table 1),run:Lestaurtinib_02584_R1,Plate:MR017",56.4 nM
same,potency estimated from few doses,"[2]; compound concentrations:100 nM and 1000 nM (sheet 'Lestaurtinib' of Supplementary Table 1),run:Lestaurtinib_02584_R2,Plate:MR017",64.8 nM
same,potency estimated from few doses,"[2]; compound concentrations:100 nM and 1000 nM (sheet 'Lestaurtinib' of Supplementary Table 1),run:Lestaurtinib_02601_R1,Plate:MR018",77.3 nM
same,potency estimated from few doses,"[2]; compound concentrations:100 nM and 1000 nM (sheet 'Lestaurtinib' of Supplementary Table 1),run:Lestaurtinib_02606_R1,Plate:MR019",55.6 nM
same,potency estimated from few doses,"[2]; compound concentrations:100 nM and 1000 nM (sheet 'Lestaurtinib' of Supplementary Table 1),run:Lestaurtinib_02606_R3,Plate:MR019",54.4 nM
same,potency estimated from few doses,"[2]; compound concentrations:100 nM and 1000 nM (sheet 'Lestaurtinib' of Supplementary Table 1),run:Lestaurtinib_02624_R2,Plate:MR020",52.3 nM
same,potency estimated from few doses,"[2]; compound concentrations:100 nM and 1000 nM (sheet 'Lestaurtinib' of Supplementary Table 1),run:Lestaurtinib_02724_R2,Plate:MR021",56.1 nM
same,potency estimated from few doses,"[2]; compound concentrations:100 nM and 1000 nM (sheet 'Lestaurtinib' of Supplementary Table 1),run:Lestaurtinib_02741_R2,Plate:MR023",224 nM
same,potency estimated from few doses,[2]; [3],38.5 nM
same,potency estimated from few doses,"[2]; compound concentrations:100 nM and 1000 nM (sheet 'Lestaurtinib' of Supplementary Table 1),run:Lestaurtinib_02748_R3,Plate:MR024",52.3 nM
same,potency estimated from few doses,[2]; [4],57.7 nM
same,potency estimated from few doses,[2]; [5],46.1 nM
same,potency estimated from few doses,[2]; [6],115 nM
same,potency estimated from few doses,[2]; [7],75.6 nM
same,potency estimated from few doses,[2]; [8],51.8 nM
same,potency estimated from few doses,"[2]; compound concentrations:100 nM and 1000 nM (sheet 'Lestaurtinib' of Supplementary Table 1),run:Lestaurtinib_02766_R2,Plate:MR027",15.7 nM
same,potency estimated from few doses,[2]; [9],41.6 nM
same,potency estimated from few doses,[2]; [10],60 nM
same,potency estimated from few doses,[2]; [11],56.1 nM
same,potency estimated from few doses,[2]; [12],49.4 nM
same,potency estimated from few doses,[2]; [13],160 nM
same,potency estimated from few doses,[2]; [14],71.2 nM
same,potency estimated from few doses,[2]; [15],9.76 nM
same,potency estimated from few doses,[2]; [16],61.8 nM
same,potency estimated from few doses,[2]; [17],53.9 nM
same,potency estimated from few doses,"[2]; compound concentrations:100 nM and 1000 nM (sheet 'Lestaurtinib' of Supplementary Table 1),run:Lestaurtinib_03172_R1,Plate:MR031",45.6 nM
same,potency estimated from few doses,[2]; [18],48.7 nM
same,potency estimated from few doses,[2]; [19],75.4 nM
same,potency estimated from few doses,"[2]; compound concentrations:100 nM and 1000 nM (sheet 'Lestaurtinib' of Supplementary Table 1),run:Lestaurtinib_03260_R1,Plate:MR033",115 nM
same,potency estimated from few doses,[2]; [20],59.2 nM
